{"source": "PubChem BioAssay (NCI)", "note": "Compounds without any hit were thinned out: in the full panel of roughly 79,000, 15% have a hit. Unmarked numbers belong to inactive results. No stated cut-off is given here; in the data, active means growth inhibition above about 70%; inactive means the rest.", "data": [{"assay": "NCI Yeast Anticancer Drug Screen. Data for the mec2-1 strain (AID 157)", "details": "S. cerevisiae mec2-1 strain, at 50.0 µM, hits give high values", "in_short": "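Using mec2-1 yeast: add compound, measure growth, express inhibition versus vehicle-treated cultures.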", "units": {"growth inhibition": "%"}, "values": [{"smiles": "OCc1c(-c2ccc(Cl)cc2)c(-c2ccc(Cl)cc2)c2n1CCC2", "growth inhibition": -18}, {"smiles": "CCOC(=O)c1[nH]c(Cc2[nH]c(Cc3[nH]c(C(=O)OCC)c(C)c3C(=O)OCC)c(C(=O)OCC)c2C)c(C(=O)OCC)c1C", "growth inhibition": 21.2}, {"smiles": "Cc1oc2nc(N(C)C)nc(NN)c2c1C", "growth inhibition": 5.55}, {"smiles": "CCOC(=O)Cc1nc2ccccc2[nH]c1=O", "growth inhibition": -11.7}, {"smiles": "NC(=O)Nc1ccc(Cl)cc1[N+](=O)[O-]", "growth inhibition": -8.5}, {"smiles": "C[C@@H]1CC[C@@]2(C)C(C(=O)O)=CCCC2[C@@]1(C)CC(=O)c1ccoc1", "note": "(stereo not given in full)", "growth inhibition": -8.55}, {"smiles": "CC(C)CCC(=O)O", "growth inhibition": -9.1}, {"smiles": "CC(=O)CC(=O)NC(C)(C)C", "growth inhibition": -33}, {"smiles": "CCCCCCC(C)OC(C)=O", "note": "(stereo not given)", "growth inhibition": -44.5}, {"smiles": "O=C(Nc1ccccc1Cl)Oc1ccc(C(=O)c2ccccc2)cc1", "growth inhibition": -13.3}, {"smiles": "Cc1ccc(O)c(C(C)C)c1", "growth inhibition": -48.8}, {"smiles": "Cc1ccc(O)c(C(C)(C)C)c1", "growth inhibition": -8}, {"smiles": "CCC(=O)OCCCC1CCCO1", "note": "(stereo not given)", "growth inhibition": -0.55}, {"smiles": "CCC1CN1C(=O)c1cc(C(=O)N2CC2CC)cc(C(=O)N2CC2CC)c1", "note": "(stereo not given)", "growth inhibition": 15.7}, {"smiles": "CC1=C(C(=O)NCCc2ccccc2)CC(C(=O)NCCc2ccccc2)=C(C)N1", "growth inhibition": 6.4}, {"smiles": "C[C@@H](O)CO", "growth inhibition": -16}, {"smiles": "CC1(c2ccccc2)CCC(=O)NC1", "note": "(stereo not given)", "growth inhibition": -37.5}, {"smiles": "Cc1ccccc1N(CCC#N)C1=NN(C(=O)CC(=O)Nc2ccccc2)C(c2ccccc2)C1", "note": "(stereo not given)", "growth inhibition": 1}, {"smiles": "OCCO", "growth inhibition": -24.1}, {"smiles": "CCCCCCCCCCCC(=O)C1=C(O)C(O)CCC1=O", "note": "(stereo not given)", "growth inhibition": -4.7}, {"smiles": "O=C(O)c1nn(-c2ccc(Cl)cc2)c2c1C(=O)c1ccccc1C2=O", "growth inhibition": 14.7}, {"smiles": "COc1cc(OC)c(NC(=O)Nc2ccc([N+](=O)[O-])cc2OC)cc1Cl", "growth inhibition": -17.6}, {"smiles": "COC(=O)[C@H](Cc1c[nH]c2ccccc12)NP(=O)(OCCC#N)OCC1OC(n2cc(C)c(=O)[nH]c2=O)CC1N=[N+]=[N-]", "note": "(stereo not given in full)", "growth inhibition": -33.1}, {"smiles": "Cc1c(C(=O)Nc2ccccc2)nnn1-c1ccnc2cc(C(F)(F)F)ccc12", "growth inhibition": -6.75}, {"smiles": "CC1Oc2ccc3ccccc3c2C(C)N1C", "note": "(stereo not given)", "growth inhibition": 1.9}, {"smiles": "CC(=O)OCC(OC(C)=O)C(OC(C)=O)c1cnn(-c2ccccc2)n1", "note": "(stereo not given)", "growth inhibition": -1.5}, {"smiles": "O=C1CCCCCCCCC1=O", "growth inhibition": -6.4}, {"smiles": "CC(C)N(C=C(C#N)C#N)C(C)C", "growth inhibition": 7.5}, {"smiles": "COc1cc(Nc2nc3cc(C(F)(F)F)ccc3nc2-c2ccccc2)cc(OC)c1OC", "growth inhibition": -4.8}, {"smiles": "Cc1[nH]c(=O)[nH]c(=O)c1NC=O", "growth inhibition": -28.3}, {"smiles": "CCCCNc1ccc2c(c1)Cc1ccccc1-2", "growth inhibition": -4.1}, {"smiles": "COc1ccc(/C=C2\\CCC(Cc3ccccc3)(CN(C)C)C2=O)cc1", "note": "(stereo not given)", "growth inhibition": -15.3}, {"smiles": "COC(=O)c1c(C=O)cccc1[N+](=O)[O-]", "growth inhibition": -0.05}, {"smiles": "COC(=O)c1ccc(Cl)c(Cl)c1Cl", "growth inhibition": -7.35}, {"smiles": "N#CCc1ccc(C(C#N)C(=O)CCC(=O)C(C#N)c2ccc(CC#N)cc2)cc1", "note": "(stereo not given)", "growth inhibition": 11.3}, {"smiles": "COc1ccc(C[C@H](N)C(=O)NC2C(CO)OC(n3cnc4c(N(C)C)ncnc43)C2O)cc1", "note": "(stereo not given in full)", "growth inhibition": -35.1}, {"smiles": "CC(=O)OC/C=C(\\C)CC(/C=C(C)/C=C/C1=C(C)CCCC1(C)C)S(=O)(=O)c1ccccc1", "note": "(stereo not given)", "growth inhibition": 9.4}, {"smiles": "O=C(N/N=C\\c1cc(=O)[nH]c(=O)[nH]1)c1ccccc1", "growth inhibition": -2.95}, {"smiles": "Cc1[nH]ccc2c3ccc(=O)cc3n(S(=O)(=O)O)c12", "growth inhibition": -8.3}, {"smiles": "CCCCNC(=O)NC/C(Br)=C/Br", "growth inhibition": 5.15}]}, {"assay": "NCI Yeast Anticancer Drug Screen. Data for the sgs1 mgt1 strain (AID 161);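 further: 0% = growth of cultures given vehicle only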", "details": "S. cerevisiae sgs1 mgt1 strain, at 50.0 µM, hits give high values", "in_short": "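Yeast cells carrying a defined DNA-repair defect were exposed to test compounds. Growth inhibition was measured relative to vehicle-treated controls.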", "units": {"growth inhibition": "%"}, "values": [{"smiles": "OCc1c(-c2ccc(Cl)cc2)c(-c2ccc(Cl)cc2)c2n1CCC2", "growth inhibition": 1.3}, {"smiles": "CCOC(=O)c1[nH]c(Cc2[nH]c(Cc3[nH]c(C(=O)OCC)c(C)c3C(=O)OCC)c(C(=O)OCC)c2C)c(C(=O)OCC)c1C", "growth inhibition": 45.2}, {"smiles": "Cc1oc2nc(N(C)C)nc(NN)c2c1C", "growth inhibition": -4.55}, {"smiles": "CCOC(=O)Cc1nc2ccccc2[nH]c1=O", "growth inhibition": 1.25}, {"smiles": "NC(=O)Nc1ccc(Cl)cc1[N+](=O)[O-]", "growth inhibition": 17.6}, {"smiles": "C[C@@H]1CC[C@@]2(C)C(C(=O)O)=CCCC2[C@@]1(C)CC(=O)c1ccoc1", "note": "(stereo not given in full)", "growth inhibition": -36.1}, {"smiles": "CC(C)CCC(=O)O", "growth inhibition": -4.4}, {"smiles": "CC(=O)CC(=O)NC(C)(C)C", "growth inhibition": -16.4}, {"smiles": "CCCCCCC(C)OC(C)=O", "note": "(stereo not given)", "growth inhibition": -2.55}, {"smiles": "O=C(Nc1ccccc1Cl)Oc1ccc(C(=O)c2ccccc2)cc1", "growth inhibition": 30.2}, {"smiles": "Cc1ccc(O)c(C(C)C)c1", "growth inhibition": -34.4}, {"smiles": "Cc1ccc(O)c(C(C)(C)C)c1", "growth inhibition": 20.4}, {"smiles": "CCC(=O)OCCCC1CCCO1", "note": "(stereo not given)", "growth inhibition": 1.05}, {"smiles": "CCC1CN1C(=O)c1cc(C(=O)N2CC2CC)cc(C(=O)N2CC2CC)c1", "note": "(stereo not given)", "growth inhibition": 5.5}, {"smiles": "CC1=C(C(=O)NCCc2ccccc2)CC(C(=O)NCCc2ccccc2)=C(C)N1", "growth inhibition": 5.75}, {"smiles": "C[C@@H](O)CO", "growth inhibition": 1.7}, {"smiles": "CC1(c2ccccc2)CCC(=O)NC1", "note": "(stereo not given)", "growth inhibition": -2.1}, {"smiles": "Cc1ccccc1N(CCC#N)C1=NN(C(=O)CC(=O)Nc2ccccc2)C(c2ccccc2)C1", "note": "(stereo not given)", "growth inhibition": 12.1}, {"smiles": "OCCO", "growth inhibition": -49.3}, {"smiles": "CCCCCCCCCCCC(=O)C1=C(O)C(O)CCC1=O", "note": "(stereo not given)", "growth inhibition": -6.55}, {"smiles": "O=C(O)c1nn(-c2ccc(Cl)cc2)c2c1C(=O)c1ccccc1C2=O", "growth inhibition": -1.75}, {"smiles": "COc1cc(OC)c(NC(=O)Nc2ccc([N+](=O)[O-])cc2OC)cc1Cl", "growth inhibition": -7.15}, {"smiles": "COC(=O)[C@H](Cc1c[nH]c2ccccc12)NP(=O)(OCCC#N)OCC1OC(n2cc(C)c(=O)[nH]c2=O)CC1N=[N+]=[N-]", "note": "(stereo not given in full)", "growth inhibition": -23.4}, {"smiles": "Cc1c(C(=O)Nc2ccccc2)nnn1-c1ccnc2cc(C(F)(F)F)ccc12", "growth inhibition": -8.85}, {"smiles": "CC1Oc2ccc3ccccc3c2C(C)N1C", "note": "(stereo not given)", "growth inhibition": -6.45}, {"smiles": "CC(=O)OCC(OC(C)=O)C(OC(C)=O)c1cnn(-c2ccccc2)n1", "note": "(stereo not given)", "growth inhibition": 2.5}, {"smiles": "O=C1CCCCCCCCC1=O", "growth inhibition": -11.3}, {"smiles": "CC(C)N(C=C(C#N)C#N)C(C)C", "growth inhibition": -0.4}, {"smiles": "COc1cc(Nc2nc3cc(C(F)(F)F)ccc3nc2-c2ccccc2)cc(OC)c1OC", "growth inhibition": -26.4}, {"smiles": "Cc1[nH]c(=O)[nH]c(=O)c1NC=O", "growth inhibition": -8.85}, {"smiles": "CCCCNc1ccc2c(c1)Cc1ccccc1-2", "growth inhibition": 15.8}, {"smiles": "COc1ccc(/C=C2\\CCC(Cc3ccccc3)(CN(C)C)C2=O)cc1", "note": "(stereo not given)", "growth inhibition": 25.3}, {"smiles": "COC(=O)c1c(C=O)cccc1[N+](=O)[O-]", "growth inhibition": 1.75}, {"smiles": "COC(=O)c1ccc(Cl)c(Cl)c1Cl", "growth inhibition": -19.6}, {"smiles": "N#CCc1ccc(C(C#N)C(=O)CCC(=O)C(C#N)c2ccc(CC#N)cc2)cc1", "note": "(stereo not given)", "growth inhibition": -13.1}, {"smiles": "COc1ccc(C[C@H](N)C(=O)NC2C(CO)OC(n3cnc4c(N(C)C)ncnc43)C2O)cc1", "note": "(stereo not given in full)", "growth inhibition": -18.4}, {"smiles": "CC(=O)OC/C=C(\\C)CC(/C=C(C)/C=C/C1=C(C)CCCC1(C)C)S(=O)(=O)c1ccccc1", "note": "(stereo not given)", "growth inhibition": -6.15}, {"smiles": "O=C(N/N=C\\c1cc(=O)[nH]c(=O)[nH]1)c1ccccc1", "growth inhibition": -11.5}, {"smiles": "Cc1[nH]ccc2c3ccc(=O)cc3n(S(=O)(=O)O)c12", "growth inhibition": -1.45}, {"smiles": "CCCCNC(=O)NC/C(Br)=C/Br", "growth inhibition": 1.4}]}]}
